The results in this text go back to PubChem BioAssay (EPA / NIEHS).

Assay [1] can be described thus: ATG_DR4_LXR_CIS: Attagene CIS-FACTORIAL HepG2 Assay for human Liver X Receptor (LXR), DR4 submotif (AID 2282929). As to conditions: HepG2 Attagene DR4 cis-reporter, mRNA transcription; AC50: actives raise or lower the signal unless noted; outcome: actives raise or lower the signal unless noted. The essentials: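 Cells were transfected with multiple reporter transcription units, exposed to chemicals for 24 hours, then lysed for RNA. Reporter mRNA induction was measured by RT-PCR with capillary electrophoresis detection and fitted in both directions relative to DMSO.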

The target in assay [2] is Aryl hydrocarbon receptor (Homo sapiens) (UniProt P35869). Kind of assay: ATG_Ahr_CIS: Attagene CIS-FACTORIAL HepG2 Assay for human Aryl Hydrocarbon Receptor (Ahr) (AID 2282930). The settings on record: HepG2 AhR cis-factorial reporter transcription; actives raise or lower the signal. In outline:
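Following 24 h of chemical dosing, transfected HepG2 liver cells with cis-driven reporter units were lysed for RNA; reporter mRNA was quantified via RT-PCR and capillary electrophoresis, and responses fitted bidirectionally from DMSO.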

Assay [3] is described as follows: ATG_AP_1_CIS: Attagene CIS-FACTORIAL HepG2 Assay for human Activator Protein 1 (AP-1) (AID 2282931). As to conditions: HepG2 Attagene cis-factorial AP-1 reporter mRNA; actives raise or lower the signal. In outline: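 Endogenous transcription-factor activity in human HepG2 liver cells is read through a cis-promoter reporter transcript, sampled 24 h after dosing. Detection uses RT-PCR with capillary electrophoresis; values come from bidirectional fitting relative to DMSO.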

A short description of assay [4]: ATG_AP_2_CIS: Attagene CIS-FACTORIAL HepG2 Assay for human Activator Protein 2 (AP-2) (AID 2282932). As to conditions: HepG2 AP-2 cis-reporter, Attagene transcription factor profiling; AC50: actives raise or lower the signal unless noted; outcome: actives raise or lower the signal unless noted. The essentials: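 HepG2 cells were transiently transfected with multiple cis-promoter reporter transcription units and dosed for 24 h. Reporter mRNA was measured by RT-PCR with capillary electrophoresis fluorescence; bidirectional fits relative to DMSO baseline.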

Assay [5] in a line: ATG_BRE_CIS: Attagene CIS-FACTORIAL HepG2 Assay for human Bone Morphogenetic Protein (BMP) Response Element (BRE) (AID 2282933). The settings on record: HepG2 BMP response element reporter, Attagene transcription factor profiling; actives raise or lower the signal. The essentials:
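Gain- or loss-of-signal was derived by bidirectional fitting against DMSO controls. The signal came from reporter mRNA, measured by RT-PCR and capillary electrophoresis, in HepG2 cells transiently carrying multiple reporter units and dosed for 24 h.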

Assay [6] has as its target Transcription factor E2F1 (Homo sapiens) (UniProt Q01094). Kind of assay: ATG_E2F_CIS: Attagene CIS-FACTORIAL HepG2 Assay for human E2F Transcription Factor 1 (AID 2282935). The settings on record: HepG2 Attagene cis-reporter, E2F reporter RNA transcripts; actives raise or lower the signal. The essentials: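 HepG2 cells transiently transfected with multiplexed cis-element reporter units, dosed for 24 h. Reporter mRNA measured by RT-PCR, 6-FAM primer-extension labeling, HpaI digestion and capillary electrophoresis; bidirectional fit versus DMSO baseline.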

Assay [7] in a line: ATG_E_Box_CIS: Attagene CIS-FACTORIAL HepG2 Assay for human Enhancer Box (E-box) (AID 2282936). As to conditions: HepG2 E-box cis-reporter transcription, actives raise or lower the signal. In outline: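 HepG2 cells transiently transfected with multiplexed cis-element reporter units sensing endogenous transcription factor activity; 24 h compound exposure. Reporter mRNA measured by RT-PCR, 6-FAM primer extension, HpaI digestion and capillary electrophoresis; bidirectional fit versus DMSO.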

Assay [8] can be described thus: ATG_M_61_CIS: Attagene CIS-FACTORIAL HepG2 Assay for M61 Transcription Factor (Internal Marker) (AID 2282937). As to conditions: HepG2 Attagene CIS-FACTORIAL M61 internal marker reporter; actives raise or lower the signal. The essentials:
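Cells were transfected with reporter units under cis-regulatory promoters, treated with chemicals for 24 h, then lysed for RNA. Reporter transcripts were quantified by RT-PCR and capillary electrophoresis, and activity was fitted bidirectionally against DMSO.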

Assay [9] can be described thus: ATG_EGR_CIS: Attagene CIS-FACTORIAL HepG2 Assay for human Early Growth Response 1 (EGR1) (AID 2282938). As to conditions: HepG2 Attagene CIS-FACTORIAL EGR reporter mRNA; actives raise or lower the signal. In outline:
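Endogenous TF activity in HepG2 liver cells was gauged through cis-promoter reporter constructs transiently transfected. After 24 h dosing, reporter mRNA was quantified by RT-PCR and capillary electrophoresis, and curves fitted in both directions versus DMSO.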

The nature of assay [10]: ATG_M_19_CIS: Attagene CIS-FACTORIAL HepG2 Assay for M19 Transcription Factor (Internal Marker) (AID 2282939). The settings on record: HepG2 Attagene CIS-FACTORIAL M19 internal marker reporter; actives raise or lower the signal. The essentials: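 Following a 24 h exposure, RNA from transfected HepG2 cells was reverse-transcribed, PCR-amplified with reporter-specific primers, end-labelled with 6-FAM and HpaI-digested before capillary separation. Values represent gain or loss versus DMSO.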

Assay [11] can be described thus: ATG_ERE_CIS: Attagene CIS-FACTORIAL HepG2 Assay for Estrogen Response Element (ERE) (AID 2282940). The settings on record: HepG2 ERE cis-reporter, Attagene RNA transcript; actives raise or lower the signal. The essentials:
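HepG2, transient cis-reporter units, 24 h exposure. RNA isolated, oligo(dT) RT, reporter-specific PCR, FAM extension, HpaI cut, CE detection. Gain/loss-of-signal vs DMSO.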

Assay [12] is described as follows: ATG_Ets_CIS: Attagene CIS-FACTORIAL HepG2 Assay for human Erythroblast Transformation Specific (ETS) (AID 2282941). The settings on record: HepG2 ETS cis-reporter transcription; AC50: actives raise or lower the signal unless noted; outcome: actives raise or lower the signal unless noted. The essentials:
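After transient cis-reporter transfection, HepG2 cells receive test chemical for 24 h. Reporter mRNA levels, measured by RT-PCR and capillary electrophoresis fluorescence, are analysed bidirectionally relative to the DMSO baseline.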

The target in assay [13] is Hepatocyte nuclear factor 3-beta (Homo sapiens) (UniProt Q9Y261). Briefly: ATG_FoxA2_CIS: Attagene CIS-FACTORIAL HepG2 Assay for human Forkhead box A2 (FOXA2) (AID 2282942). The settings on record: HepG2 cis-reporter transcription factor activity, 24 h; actives raise or lower the signal. The essentials: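 Endogenous transcription factor activity was read in HepG2 cells carrying transiently transfected cis-promoter reporter units. After 24 h dosing, reporter mRNA was quantified by RT-PCR and capillary electrophoresis, and values fitted bidirectionally versus DMSO.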

Assay [14] can be described thus: ATG_FoxO_CIS: Attagene CIS-FACTORIAL HepG2 Assay for human Forkhead box O (FoxO) (AID 2282943). The settings on record: HepG2 Attagene cis-reporter, FoxO element, mRNA; actives raise or lower the signal. In outline: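 24 h chemical exposure, HepG2 with transient cis-MRTU transfection. RNA extraction, oligo(dT) RT, reporter-specific PCR, primer-extension labelling, HpaI digestion, CE fragment analysis; bidirectional fit, DMSO baseline.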

The nature of assay [15]: ATG_GATA_CIS: Attagene CIS-FACTORIAL HepG2 Assay for human GATA Binding Protein (AID 2282944). As to conditions: HepG2 GATA cis-element reporter, Attagene multiplex mRNA; actives raise or lower the signal. The essentials: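 DMSO serves as negative control and baseline for bidirectional fitting of reporter mRNA changes. HepG2 cells bearing transiently transfected cis-promoter reporters were exposed 24 h; transcripts detected via RT-PCR and capillary electrophoresis.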

Assay [16] in a line: ATG_GLI_CIS: Attagene CIS-FACTORIAL HepG2 Assay for human Zinc Finger Protein GLI1 (AID 2282945). The settings on record: HepG2, Attagene cis-factorial reporter mRNA, GLI element; actives raise or lower the signal. The essentials: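 HepG2 cells transiently transfected with cis-promoter multiplexed reporter units report endogenous transcription factor activity. After 24 h chemical exposure, reporter mRNA was quantified by RT-PCR, 6-FAM labelling, HpaI digestion and capillary electrophoresis, with bidirectional fitting against DMSO.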

Assay [17] can be described thus: ATG_GRE_CIS: Attagene CIS-FACTORIAL HepG2 Assay for human Glucocorticoid Response Elements (GRE) (AID 2282947). The settings on record: HepG2 GRE cis-reporter, Attagene multiplex mRNA; AC50: actives raise or lower the signal unless noted; outcome: actives raise or lower the signal unless noted. In outline: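 HepG2 cells transiently transfected with multiple cis-promoter reporter units measure endogenous TF activity; 24 h compound exposure. Reporter mRNA quantified by RT-PCR, FAM labelling, HpaI digestion and capillary electrophoresis; bidirectional fit vs DMSO baseline.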

A short description of assay [18]: ATG_ISRE_CIS: Attagene CIS-FACTORIAL HepG2 Assay for human Interferon Regulatory Factor 1 (IRF1) binding to an Interferon-Stimulated Response Element (ISRE) (AID 2282948). As to conditions: HepG2 ISRE cis-reporter (Attagene), mRNA transcription readout; actives raise or lower the signal. In outline:
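Quantitation relies on labelled RT-PCR fragments separated by capillary electrophoresis. Human HepG2 cells bearing cis-promoter reporter constructs were treated 24 h; DMSO served as baseline for bidirectional fitting.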

In assay [19] the target is Bile acid receptor (Homo sapiens) (UniProt Q96RI1). Briefly: ATG_IR1_CIS: Attagene CIS-FACTORIAL HepG2 Assay for human Nuclear Receptor Subfamily 1 Group H Member 4 (NR1H4), IR1 submotif (AID 2282946). The settings on record: IR1 reporter transcription, actives raise or lower the signal. In outline:
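Transient MRTU transfection, HepG2; 24 h dosing; RNA → RT-PCR → 6-FAM primer extension → HpaI digest → capillary electrophoresis fluorescence. Gain/loss of signal fitted relative to DMSO.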

Assay [20] deals with Retinoic acid receptor alpha (Homo sapiens) (UniProt P10276). Kind of assay: ATG_DR5_RAR_CIS: Attagene CIS-FACTORIAL HepG2 Assay for human Retinoic Acid Receptor Alpha (RARE), DR5 submotif (AID 2282934). The settings on record: HepG2 Attagene cis-factorial RARE DR5 reporter, mRNA; actives raise or lower the signal. In outline: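 Transfected HepG2 reporter cells are exposed to chemicals for 24 h. Then RNA is extracted and the DR5 element reporter transcript is measured by RT-PCR and capillary electrophoresis, with bidirectional curve fitting relative to DMSO.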

Activity calls are given as the source filed them. How the source made its calls: active means hit-call score of the fitted dose curve at least 0.9, where 1 is the maximum; inactive means score below 0.9.

Chain of Aryl hydrocarbon receptor (Homo sapiens) (P35869 whole entry, looked up): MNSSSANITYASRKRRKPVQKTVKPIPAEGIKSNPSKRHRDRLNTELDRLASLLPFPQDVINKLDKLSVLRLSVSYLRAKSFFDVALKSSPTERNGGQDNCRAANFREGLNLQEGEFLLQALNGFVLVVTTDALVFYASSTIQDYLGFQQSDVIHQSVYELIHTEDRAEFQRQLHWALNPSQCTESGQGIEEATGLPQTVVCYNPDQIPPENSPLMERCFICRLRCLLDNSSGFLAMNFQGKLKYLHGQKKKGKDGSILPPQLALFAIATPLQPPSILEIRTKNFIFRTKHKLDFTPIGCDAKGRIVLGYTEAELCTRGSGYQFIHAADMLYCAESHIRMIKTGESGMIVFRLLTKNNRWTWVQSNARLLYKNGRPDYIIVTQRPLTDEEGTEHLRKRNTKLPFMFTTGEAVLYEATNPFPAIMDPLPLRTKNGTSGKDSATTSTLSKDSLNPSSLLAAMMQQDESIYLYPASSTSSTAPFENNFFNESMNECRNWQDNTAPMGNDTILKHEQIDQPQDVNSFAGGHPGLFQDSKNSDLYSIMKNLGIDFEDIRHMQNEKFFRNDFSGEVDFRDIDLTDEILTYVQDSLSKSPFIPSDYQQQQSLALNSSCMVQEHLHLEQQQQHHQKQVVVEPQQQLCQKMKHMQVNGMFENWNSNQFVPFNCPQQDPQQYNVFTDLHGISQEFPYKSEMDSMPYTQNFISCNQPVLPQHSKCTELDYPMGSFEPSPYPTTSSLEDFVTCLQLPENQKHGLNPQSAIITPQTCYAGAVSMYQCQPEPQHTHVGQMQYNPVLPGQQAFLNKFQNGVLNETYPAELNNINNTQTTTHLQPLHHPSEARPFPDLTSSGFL
Chain of Transcription factor E2F1 (Homo sapiens) (Q01094 whole entry, looked up): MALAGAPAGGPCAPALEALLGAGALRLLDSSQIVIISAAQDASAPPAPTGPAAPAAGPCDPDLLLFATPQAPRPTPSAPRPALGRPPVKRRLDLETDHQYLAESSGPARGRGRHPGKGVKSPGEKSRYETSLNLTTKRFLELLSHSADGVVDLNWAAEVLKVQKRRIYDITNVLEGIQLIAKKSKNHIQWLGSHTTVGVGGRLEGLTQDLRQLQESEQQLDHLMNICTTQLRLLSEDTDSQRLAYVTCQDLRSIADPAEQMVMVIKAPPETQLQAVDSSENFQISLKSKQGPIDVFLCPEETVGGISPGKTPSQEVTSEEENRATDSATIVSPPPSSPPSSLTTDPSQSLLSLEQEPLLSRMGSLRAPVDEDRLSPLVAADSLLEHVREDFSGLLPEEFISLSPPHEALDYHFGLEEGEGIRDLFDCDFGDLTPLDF
Chain of Hepatocyte nuclear factor 3-beta (Homo sapiens) (Q9Y261 whole entry, looked up): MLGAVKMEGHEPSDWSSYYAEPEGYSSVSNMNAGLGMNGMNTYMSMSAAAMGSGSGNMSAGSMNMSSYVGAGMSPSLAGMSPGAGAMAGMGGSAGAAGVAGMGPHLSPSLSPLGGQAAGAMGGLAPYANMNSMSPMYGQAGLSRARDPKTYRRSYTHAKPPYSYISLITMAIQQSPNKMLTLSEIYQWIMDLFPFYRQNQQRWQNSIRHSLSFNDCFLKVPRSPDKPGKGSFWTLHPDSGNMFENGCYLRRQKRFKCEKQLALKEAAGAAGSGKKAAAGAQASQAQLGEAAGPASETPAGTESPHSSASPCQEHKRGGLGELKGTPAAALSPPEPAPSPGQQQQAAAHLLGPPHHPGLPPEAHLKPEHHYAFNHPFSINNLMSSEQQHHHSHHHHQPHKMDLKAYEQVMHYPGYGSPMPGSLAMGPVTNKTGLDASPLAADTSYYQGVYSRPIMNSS
Chain of Bile acid receptor (Homo sapiens) (Q96RI1 whole entry, looked up): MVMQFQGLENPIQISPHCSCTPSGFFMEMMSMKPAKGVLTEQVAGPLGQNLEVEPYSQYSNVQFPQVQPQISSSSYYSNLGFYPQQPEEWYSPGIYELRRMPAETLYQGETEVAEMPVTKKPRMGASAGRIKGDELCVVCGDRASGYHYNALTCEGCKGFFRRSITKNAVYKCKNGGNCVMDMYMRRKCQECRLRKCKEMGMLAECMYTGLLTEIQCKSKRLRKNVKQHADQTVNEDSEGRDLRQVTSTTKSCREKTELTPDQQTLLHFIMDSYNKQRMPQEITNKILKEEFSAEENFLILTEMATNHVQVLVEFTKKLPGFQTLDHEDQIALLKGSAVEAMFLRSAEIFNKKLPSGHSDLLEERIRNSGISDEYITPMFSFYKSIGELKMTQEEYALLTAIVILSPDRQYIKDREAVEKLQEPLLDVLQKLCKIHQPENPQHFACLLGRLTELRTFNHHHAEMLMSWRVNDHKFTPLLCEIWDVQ
Chain of Retinoic acid receptor alpha (Homo sapiens) (P10276 whole entry, looked up): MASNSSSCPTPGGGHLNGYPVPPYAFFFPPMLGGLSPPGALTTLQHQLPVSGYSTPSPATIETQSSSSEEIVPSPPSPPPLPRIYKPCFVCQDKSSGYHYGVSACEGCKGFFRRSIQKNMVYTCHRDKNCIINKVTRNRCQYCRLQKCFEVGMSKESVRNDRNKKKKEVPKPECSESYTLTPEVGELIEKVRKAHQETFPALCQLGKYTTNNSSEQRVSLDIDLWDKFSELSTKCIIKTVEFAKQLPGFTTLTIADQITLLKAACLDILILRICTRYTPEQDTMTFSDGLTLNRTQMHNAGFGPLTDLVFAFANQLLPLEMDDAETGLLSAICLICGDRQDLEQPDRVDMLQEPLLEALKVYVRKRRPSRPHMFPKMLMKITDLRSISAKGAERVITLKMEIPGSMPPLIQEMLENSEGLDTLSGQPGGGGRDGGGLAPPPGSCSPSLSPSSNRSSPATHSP

As usually defined, the AC50 is the midpoint of the concentration-response curve, whichever way the signal moves. With `C[N+](C)(CCCNS(=O)(=O)CCC(F)(F)C(F)(F)C(F)(F)C(F)(F)C(F)(F)C(F)(F)F)CC(=O)[O-]`, the call in [1], in [4], in [5], in assay [6], in assay [7] and in assay [8] was inactive. Besides, the call in [9], in [10], in assay [12], in assay [13], in [14] and in assay [15] was inactive. Also, the call in [16], in assay [17] and in assay [18] was inactive. The AC50 is 0.0224 µM (active) in assay [2], 0.00657 µM (active) in [3] and 0.0122 µM (active) in [11].
As to `FCOC(C(F)(F)F)C(F)(F)F`, the compound was called inactive in [1], in assay [2], in [3], in assay [4], in [5] and in [6]. For the same compound, the outcome in assay [7], in assay [8], in assay [9], in assay [10], in assay [11] and in assay [12] was inactive. Moreover, the call in assay [13], in assay [14], in [15], in [16], in [19] and in assay [17] was inactive. The outcome in assay [18] was inactive.
`O=C(CCCN1CCC(O)(c2ccc(Cl)cc2)CC1)c1ccc(F)cc1`: the compound was called inactive in [1], in [2], in assay [4], in assay [5], in [6] and in [8]. Further, the outcome in assay [10], in assay [12], in assay [16] and in assay [18] was inactive. Further, the half-maximal activity concentration (AC50) in [3] was 60.1 µM (active); in assay [7], 22 µM (active); in [9] it was 33.4 µM (active); in [14], 52.7 µM (active); in assay [15], 52.8 µM (active).
`CCc1ccccc1O`: the call in assay [1], in assay [3], in assay [4], in assay [5], in [6] and in assay [8] was inactive. The compound was classed as inactive in assay [9], in assay [10], in assay [11], in [12], in assay [13] and in [14]. Also, the outcome in assay [15], in assay [16], in assay [19], in [17] and in assay [18] was inactive. For the same compound, in [2], the AC50 was 10.3 µM (active).
For `CCCCCCCCCC=CCC1CC(=O)OC1=O` (stereo not given), the call in assay [1], in assay [3], in assay [4], in assay [5], in assay [6] and in [8] was inactive. Also, the call in assay [9], in assay [10], in assay [12], in assay [14], in assay [15] and in assay [16] was inactive. In addition, the result in assay [19], in [17] and in [18] was inactive.
Take `Cc1[nH]nc2c1N=C(c1ccccc1Cl)c1cc([N+](=O)[O-])ccc1N2`: the AC50 is 2.67 µM (active) in assay [1], 0.125 µM (active) in assay [3], 3.12 µM (active) in assay [4] and 2.9 µM (active) in assay [18]. Moreover, the compound was classed as inactive in assay [5], in assay [20], in assay [6], in [7], in assay [8] and in assay [9]. For the same compound, the call in assay [10], in assay [12], in assay [13], in [14], in [15] and in assay [16] was inactive. The call in assay [17] was inactive.
Consider `FC(OC(F)(F)C(F)(F)C(F)(F)F)C(F)(F)F` (stereo not given), for which the call in assay [1], in assay [2], in assay [3], in [4], in assay [5] and in assay [6] was inactive. The outcome in [7], in [8], in assay [9], in assay [11], in [12] and in assay [13] was inactive. The call in assay [14], in assay [15], in assay [16], in assay [19], in [17] and in [18] was inactive.
